RORg inh: inhibitors of mouse ROR gamma transcriptional activity | P51450 | Drosophila S2 Gal4-RORgamma UAS-luciferase reporter, 20 h | Potency, µM (highest dose often 53.6 µM), for inactives: at the highest dose activity change, negative = inhibition, most hits filed as inhibitors | 310,000 compounds, 5.4% hits | AID 2551; further: nearly all actives have a fitted effect of over 60% in size
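Stably transfected Drosophila Schneider cells are the test system, with ROR gamma fused to Gal4 and luciferase under UAS control; luminescence is read after 20 hr of 700 uM copper sulfate induction at ambient temperature.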
VP16 counter: inhibits Gal4-VP16 luciferase reporter, ROR gamma counter-screen. Drosophila S2 Gal4-VP16 UAS-luciferase, luminescence, 20 h. Potency, µM (top dose mostly 53.6 µM), inactives show at the top dose activity, negative = inhibition, usual class: inhibitors. 310,000 compounds, 3.5% hits;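 further: Gal4-VP16 expression switched on by copper sulfate through the metallothionein promoter; nearly all actives have a fitted effect of over 50% in size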
ALDH1A1 inh: ALDH1A1 (human) enzyme inhibition | P00352 | Purified ALDH1A1, NADH fluorescence, propionaldehyde substrate | Potency, µM (top dose mostly 75.3 µM), for inactives: top-dose activity, negative = inhibition, most hits filed as inhibitors | 220,000 compounds, 7.3% hits; active means well fitted inhibition curve with a large enough effect, not every such curve was filed as active; inconclusive means small, poorly fitted or top-dose-only effect, or another doubt; inactive means no such curve, though single readings can be large or run the other way;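 further: plate controls were no enzyme wells and a reference inhibitor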
Target sequence (P00352 whole entry, looked up): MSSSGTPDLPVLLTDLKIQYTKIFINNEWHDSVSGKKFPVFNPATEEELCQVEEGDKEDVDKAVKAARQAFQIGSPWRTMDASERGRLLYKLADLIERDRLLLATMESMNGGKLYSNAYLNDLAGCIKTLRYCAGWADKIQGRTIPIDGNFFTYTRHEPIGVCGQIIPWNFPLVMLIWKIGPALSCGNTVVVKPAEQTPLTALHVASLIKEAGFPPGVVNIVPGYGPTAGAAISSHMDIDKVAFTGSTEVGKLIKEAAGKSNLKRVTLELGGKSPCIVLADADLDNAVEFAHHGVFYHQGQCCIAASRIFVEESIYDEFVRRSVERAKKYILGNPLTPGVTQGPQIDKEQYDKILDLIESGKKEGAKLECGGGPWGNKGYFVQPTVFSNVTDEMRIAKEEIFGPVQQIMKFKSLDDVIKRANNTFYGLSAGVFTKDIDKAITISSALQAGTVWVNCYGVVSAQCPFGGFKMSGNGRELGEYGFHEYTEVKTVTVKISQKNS
PLK1 PBD block: PLK1 (human) polo-box domain binding inhibition | Plk1 PBD binding of FITC phosphopeptide, fluorescence polarization | 360,000 compounds, 2.8% hits | P53350 | Potency, µM, for the others: max response, negative = inhibition, usual class: inhibitors; further: series mostly up to about 57 µM; nearly all actives have a fitted effect of over 65% in size
Sfp PPTase inh: Sfp phosphopantetheinyl transferase inhibition. Q9F4F7. 310,000 compounds, 3.5% hits. Potency, µM, inactives show largest response in the series, negative = inhibition, most hits filed as inhibitors. Biochemical Sfp PPTase activity, qHTS;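 further: the enzyme is Sfp with the accession as filed and its product quenches rhodamine fluorescence; 0% = enzyme reaction without inhibitor and -100% = no enzyme wells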
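Compounds were incubated with enzyme (final 15 nM) for 15 min at room temperature before substrate addition started the reaction. Fluorescence at 525 nm excitation, 598 nm emission was recorded immediately and after 30 minutes.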
An asterisk follows results filed as active; ? = inconclusive; . = no result given; [ ] = remark or other dose. Shown are actives, neighbours in structure and some others; about 12% of the full set was active somewhere. Unless noted, the call rests on the fitted dose curve; in most records, active means well fitted curve in the direction sought with a large enough effect; inconclusive means small, poorly fitted or top-dose-only effect, or another doubt; inactive means no such curve, though single readings can be large; an effect the other way counts as inactive or inconclusive. Unless noted, on the % scale 0 is the no-effect control and ±100 the full control effect; potency means the concentration at half of the fitted maximal effect.

SMILES | RORg inh | VP16 counter | ALDH1A1 inh | PLK1 PBD block | Sfp PPTase inh
O=C(CCCc1cccs1)Nc1nc2c(s1)CCCC2 | ? | ? | -13% | ? | -7%
N#Cc1ccc(CS(=O)(=O)c2nnnn2C2CCCCC2)cc1 | -10% | 2% | 3% | . | 16%
COc1ccc(C2/C=C\CN([S+](=O)([O-])c3ccc4ccccc4c3)C(C)C(=O)N2Cc2ccc(F)cc2)cc1 (stereo unspecified) | -13% | -11% | . | . | 3%
CC1NC(=O)c2cc3ccccc3cc2-n2c1nc1ccccc1c2=O (stereo unspecified) | . | . | . | -3% | .
O=[N+]([O-])c1ccc(C=NNc2ccccc2)cc1 | . | . | . | 14% | .
S=C(NCC1CCCCC1)Nc1ccc(Oc2ccccc2)cc1 | 2.8µM* | 5µM* | ? | 5% | 11%
CCC1(C)CN=C(c2ccccc2)NC1 (stereo unspecified) | . | . | . | 3% | .
CC(C)N(C)c1ncnc2c1ncn2[C@H]1CN(Cc2ccc3c(c2)OCO3)C[C@@H](CO)O1 | . | . | . | 0% | .
COc1ccc(CCN(Cc2cc3cc(C)ccc3[nH]c2=O)C(C)=O)cc1OC | -6% | -3% | 2% | 0% | -6%
O=C(NCCc1cccs1)C(c1ccccc1)c1ccccc1 | 3% | 1% | . | -13% | 17%
O=C(O)c1ccc(Cl)c(S(=O)(=O)Nc2ccccc2F)c1 | . | . | 1% | . | .
COc1ccc2c(c1)c1ccc3c(c1n2C)C(=O)C=CC3=O | 22µM* | 13µM* | 0.28µM* | ? | 2.2µM*
O=C(/C=C/c1ccc(Cl)cc1Cl)Nc1cccc(S(=O)(=O)NC2=NCCC2)c1 | 7.1µM* | 8.9µM* | -11% | 17µM* | 13%
CCCCNCCS(=O)(=O)NCc1ccc(OC)cc1 | . | . | . | -5% | .
Cn1cc(CN(CCCN2CCOCC2)C(=S)Nc2cccc(Cl)c2)c2ccccc21 | ? | ? | -8% | -10% | 3%
Cc1cc(C)nc(Nc2ccc(N3CCCC3)cc2)n1 | 1% | -5% | ? | -5% | 79µM*
Cc1cccn2c(=O)c3cc(C#N)c(=NC(=O)c4ccco4)n(Cc4ccco4)c3nc12 | 9% | -3% | ? | -14% | ?
COc1ccccc1/C=N/NC(=S)Nc1cccnc1 | 0.71µM* | ? | 1% | -1% | 10%
Cc1ccc(NC(=S)Nc2cc(C(=O)O)ccc2N2CC3CC(C2)c2cccc(=O)n2C3)cc1C (stereo unspecified) | 5µM* | 20µM* | 28µM* | -29% | 56µM*
C/C(=N\NC(=O)c1ccoc1C)c1cccc2ccccc12 | 13µM* | -8% | . | -4% | 8%
Cc1cccc(NC(=S)NNC(=S)NCc2ccccc2)c1 | -25% | 1% | 1.6µM* | -27% | 79µM*
CC(C)(C)OC(=O)CN1C(=O)S/C(=C\c2ccc(-c3cccc(C(=O)O)c3)o2)C1=O | ? | -14% | . | . | 7%
CC(C)(C)N(Cc1ccccc1)C(=O)COC(=O)CSc1ccc([N+](=O)[O-])cc1 | . | . | . | 12µM* | .
O=C1c2ccccc2C(=O)N1CCCCN(C(=O)c1cc2ccccc2oc1=O)c1ccc(Cl)cc1 | ? | 8% | 7.9µM* | 6% | -2%
C=C1CC2C3C=C(C)C4=CC(=O)CCC4(C)C3CCC2(C)[C@@]1(OC(C)=O)C(C)=O (stereo partly specified) | -2%[10 µM] | -9% | . | . | -10%
SMILES | RORg inh | VP16 counter | ALDH1A1 inh | PLK1 PBD block | Sfp PPTase inh
Cc1ccc(-n2c(=S)[nH]c3sc4c(c3c2=O)CCc2ccccc2-4)cc1 | 0.45µM* | 0.63µM* | -6% | 30µM* | 13%
COc1ccc(CC(=O)Nc2ccc(S(=O)(=O)Nc3cc(C)nc(C)n3)cc2)cc1OC | . | . | . | -2% | .
CCOc1ccc(NC(=O)CN2C(=O)C3CCCN3C2=O)cc1 (stereo unspecified) | ? | 8% | -8% | 24µM* | 24%
O=C(Nc1cccc(O)c1)c1cc(S(=O)(=O)N2CCCC2)ccc1Cl | 17% | -8% | 5µM* | -1% | 5%
CC(=O)Nc1ccc(S(=O)(=O)NCC(=O)NNC(=O)c2csc(N3CCOCC3)n2)cc1 | . | . | . | 21µM* | .
COc1ccc(CNS(=O)(=O)c2ccc(F)cc2Br)cc1 | . | . | . | -19% | .
CCOC(=O)/C(C#N)=C1\SS/C(=C(/C#N)C(=O)OCC)S1 | -16% | 23% | . | . | 10µM*
COc1ccccc1CNc1ncncc1-c1cccc(C#N)c1 | 3% | 4% | -1% | . | 3%
Cc1cc(Cl)c2oc(C(=O)N3CCN(c4cccc(C)n4)CC3)c(C)c2c1 | 35% | ? | . | -28% | -14%
Cc1c(C(=O)N2CCN(c3ccccn3)CC2)cccc1[N+](=O)[O-] | 4% | 0% | -3% | 0% | 19%
CCCCNC(=O)c1ccc2nc(CC)c(N(CC)CCOC)n2c1 | . | . | . | -11% | .
Cc1ccc(N2C(=O)CC(NCC3CCCO3)C2=O)cc1 (stereo unspecified) | 10% | 5% | 20µM* | 1% | -1%
CC1CCCCC1=NNC(=O)c1ccccc1 (stereo unspecified) | . | . | . | -10% | .
O=C(Nc1ncc(Cc2ccc(Cl)cc2Cl)s1)c1ccc([N+](=O)[O-])cc1 | 2.2µM* | 3.5µM* | 8% | -8% | 10%
CN1C[C@H](c2ccccc2)C(O)([C@]2(c3ccccc3)CN(C)C[C@@H](c3ccccc3)C2=O)[C@H](c2ccccc2)C1 (stereo partly specified) | . | . | -8%[13.5 µM] | . | .
Cc1ccc(CNC(=O)CCc2ccc(S(=O)(=O)NC3CCCCC3)cc2)cc1 | -9% | -5% | ? | 30µM* | 8%
CC(=O)N(CCc1ccccc1)c1ccc2c(c1)C1CC2CCN1C(=O)OCc1ccccc1 (stereo unspecified) | . | . | . | -1% | .
O=c1c2cc(F)ccc2[nH]c(=S)n1Cc1ccc(F)cc1 | 1.4µM* | 3.2µM* | . | -2% | 11%
Cc1cc(=O)n2c3ccccc3n(CC(O)CN3CCCC3)c2c1C#N (stereo unspecified) | -28% | -9% | ? | 3% | 9%
CSCCC(C(=O)Nc1c(C)cccc1C)N1CCC(Cc2ccccc2)CC1 (stereo unspecified) | . | . | . | -13% | .
N#C/C(=N\Nc1cc(Cl)cc(Cl)c1)c1nnc2n1CCCCC2 | 6.3µM* | 6.3µM* | 8.9µM* | -22% | ?
COc1cc(C=O)ccc1OCCOCCOc1ccc(Cl)cc1 | 21% | -20% | 3.5µM* | 4% | -3%
CCOP(=O)(OCC)C(C#N)=C1SCN(c2ccc(Cl)cc2)CS1 | 14µM* | ? | -10% | 27µM* | ?
Cc1ccc2ccc(C)[n+](CCCS(=O)(=O)[O-])c2c1 | 0% | 2% | 0% | ? | -5%
C/C(=N\NS(=O)(=O)c1ccc(C)cc1)c1cc2ccccc2oc1=O | -7% | 7% | 16µM* | -7% | 8%
CC(=O)Oc1ccc2occ(C(=O)c3cccs3)c2c1 | ? | 2% | 2% | -3% | -1%
CCOC(=O)[C@]12CCC=C1N(Cc1ccccc1)C(=O)[C@H](CC(=O)NCc1cccc(C(F)(F)F)c1)C2 | . | . | . | -9% | .
CC(C)CN(C(=O)COC(=O)Cc1c[nH]c2ccccc12)C1CCS(=O)(=O)C1 (stereo unspecified) | 22% | 5% | -2% | 27µM* | 9%
